Test results from PubChem BioAssay (NCATS).
The source made the active and inactive calls. The rule behind the calls is not given here.

Test: qHTS assay for small molecule activators of the human pregnane X receptor (PXR) signaling pathway (AID 720659)
Conditions: DPX-2 HepG2 CYP3A4-luciferase, 24 h; series mostly up to 92.3 µM

SMILES	outcome
CCCCNC(=O)NS(=O)(=O)c1ccc(C)cc1	inactive
COc1cc(Cc2cnc(N)nc2N)cc(OC)c1OC	inactive
O=C(O)CCCCCCCC(=O)O	inactive
O=c1[nH]c(=O)n([C@H]2C[C@H](O)[C@@H](CO)O2)cc1Br	inactive
Nc1ncn([C@@H]2O[C@H](CO)[C@@H](O)[C@H]2O)c(=O)n1	inactive
CC(=O)Nc1nnc(S(N)(=O)=O)s1	inactive
